Screening data deposited in PubChem by The Scripps Research Institute Molecular Screening Center.
The sample as a whole holds a higher share of hits than the screen did.
TTR transcr act – TTR transcription activators in neuroblastoma reporter cells, primary screen, cell-based, luminescence, SH-SY5Y, TTR promoter Gaussia luciferase. AID 1117267, 2014. activation, % at 16.7 µM. 1.3% of 92,000 active. 100% = recombinant luciferase protein wells;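 active = activation above the mean of all tested compounds plus 3 SD, cut at about 9.5% in these data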;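 also: cells exposed to compounds for one day before reading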
TTR inh HuH7 – TTR promoter reporter inhibitors in hepatoma cells, counter-screen for TTR transcription activator project, cell-based, luminescence, HuH7 hepatoma | AID 1117279, 2014 | HuH7 TTR promoter-Gaussia luciferase reporter | shares compounds with TTR transcr act | inhibition, % at 16.7 µM | 4% of 1,100 active;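 active = average inhibition above the solvent-only control wells' mean plus 3 SD, cut at about 15% in these data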;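 also: inhibitors lower well luminescence so higher value means more inhibition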
TTR act confirm – TTR transcription activators, retest, confirmation, cell-based, luminescence, SH-SY5Y, triplicate. shares compounds with TTR transcr act. SHSY5Y TTR promoter Gaussia luciferase; 100% = purified Lucia enzyme wells, no cells. activation, % at 16.7 µM. 1,100 tested, under 10 active. AID 1117280, 2014;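 active = mean activation above a set limit taken from the earlier primary screen, cut at about 11% in these data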
A number is an active result; 0 = inactive.

SMILES	TTR transcr act	others
CCOc1ccc(OCC)c(NC(=O)C2CCCN(c3ncccn3)C2)c1 (stereo not given)	0
Nc1nc(-c2ccccc2)cn1/N=C/c1ccccc1	0
COC(=O)CC1CCc2cc(C)cc(C(=O)CC(C)C)c2O1 (stereo not given)	0
CCOC(=O)[C@H]1[C@H]2COc3ccc(Br)cc3[C@@H]2N2C(=O)c3cc(OC)c(OC)cc3NC(=O)[C@@]12C	0
N#Cc1ccc(C(=O)OCC(=O)Nc2cccnc2Cl)cc1	16.3	TTR inh HuH7=0;TTR act confirm=0
CCC[C@H]1[C@H](N)CC[C@@]23CCCN2C(=O)CCC[C@@H]13	0
COc1cc(CCN(C(=O)c2cc3ccccc3[nH]2)C(C)c2nc3ccccc3[nH]2)cc(OC)c1 (stereo not given)	13	TTR inh HuH7=0;TTR act confirm=0
COC(=O)CSc1ccccc1C(=O)OC	19	TTR inh HuH7=0;TTR act confirm=0
Cc1ccc(S(=O)(=O)Nc2nsc(N)n2)cc1	0
Cc1ccccc1CN1CCCCC(NC(=O)c2ccccc2F)C1=O (stereo not given)	0
O=P(c1ccccc1)(c1ccccc1)c1cnc2ccccn12	0
CCOC(=O)[C@]12CCCC=C1N(CCCOC)C(=O)[C@@H]2CC(=O)NCc1cccs1	0
CCCC(=O)NC(c1ccc(OCC)cc1)c1ccc(OC)c(OC)c1 (stereo not given)	0
O=C(OCC#CCSc1nnc(-c2cccc3ccccc23)o1)c1ccc(OC(F)(F)F)cc1	0
COc1ccc(NC(=O)OCCN2CCCC23CCC(c2ccccc2)CC3)cc1 (stereo not given)	0
CCCC/C=C1/C(c2ccccc2)N(Cc2ccc(OC)cc2OC)C2=NC(c3ccccc3)CC(=O)N21 (stereo not given)	0
CN1C(=O)C(O)(CC(=O)c2cccs2)c2ccccc21 (stereo not given)	18.2	TTR inh HuH7=0;TTR act confirm=0
O=C(OCC#CCSc1nnc(-c2ccccc2Cl)o1)c1ccc(F)cc1	0
CC(C)CNC(=O)OCc1cn(Cc2ccccc2C(F)(F)F)nn1	0
CC(NC(=O)C(=O)NCC1CCCO1)c1ccccc1 (stereo not given)	0
CC(=O)c1ccc(NC(=O)Nc2sc(NS(=O)(=O)c3ccccc3)nc2C)cc1	29.8	TTR inh HuH7=0;TTR act confirm=0
O=C(CO/N=C/c1ccc(Cl)cc1Cl)NNC(=O)c1ccc(Cl)cc1Cl	0
Cc1onc(C(=O)N2CCN(C(c3ccc(Cl)cc3)c3ccc(Cl)cc3)CC2)c1[N+](=O)[O-]	0
C[C@@H]1COc2cc(Br)ccc2S(=O)(=O)N1Cc1cn(CC2CCCCC2)nn1	0
COC(=O)NC1(C(F)(F)F)C(=O)NC(C)=C1C(=O)OC (stereo not given)	19	TTR inh HuH7=0;TTR act confirm=0
SMILES	TTR transcr act	others
C[C@H]1[C@@H](NC(=O)C(c2ccccc2)c2ccccc2)CC[C@@]23CCCN2C(=O)CCC[C@@H]13	0
C[C@]12CC[C@H](O)CC1=C[C@H](O)C1C2CC[C@@]2(C)C1CC[C@@]2(O)C#Cc1ccc(CN)cc1 (stereo not given in full)	12	TTR inh HuH7=0;TTR act confirm=0
Cc1cc(C(F)F)n2nc(C(=O)Nc3c(F)cc(F)cc3Br)nc2n1	0
C[C@H]1[C@@H](OC(=O)Nc2ccc(C#N)cc2)CC[C@@]23CCCN2C(=O)CCC[C@@H]13	0
N#Cc1cccc(NC(=O)OC2CC3CC2[C@H]2CCCCN2[C@H]3Cc2ccccc2)c1 (stereo not given in full)	0
O=C(COC(=O)/C=C/c1ccc(F)cc1)NC1CCCC1	0
CC1(C)CC(=O)C(C=NCCN2CCN(C(=S)NC3CCCCC3)CC2)=C(O)C1	0
O=C(CCCC1=NS(=O)(=O)c2ccccc2N1)N1CCN(c2ccc([N+](=O)[O-])cc2)CC1	9.7	TTR inh HuH7=0;TTR act confirm=0
COc1ccc(/C=C/C(=O)NCc2ccc3c(c2)OCO3)cc1OC	0
Cn1cnnc1SCC(=O)Nc1ccc(F)cc1F	0
OCCNCc1ccc(OC2CCCC2)cc1	0
COC(=O)[C@]12C[C@H](CC(=O)NCC34CC5CC(CC(C5)C3)C4)C(=O)N(Cc3ccco3)C1=C[C@H](C(C)C)O[C@@H]2C1CC1	0
COc1ccc(C(=O)N2CCCc3ccccc32)cc1	0
CN1CCN(C(=S)NCCc2ccccc2)CC1	11	TTR inh HuH7=0;TTR act confirm=0
COC(=O)NCc1ccc2c(c1)OCO2	0
CCCCNC(=O)C[C@H]1C[C@@]2(C(=O)OC)C(=C[C@H](COCc3ccccc3)O[C@@H]2C)N(Cc2ccccc2)C1=O	0
CCCCOCCCNC(=O)C[C@H]1C[C@@]2(C(=O)OC)C(=C[C@H](C(C)C)O[C@@H]2C2CC2)N(Cc2ccc(Cl)cc2Cl)C1=O	0
CC1(C(=O)Nc2ccc3c(c2)OCCO3)CCC(=O)N1C1CCN(Cc2ccccc2)CC1 (stereo not given)	0
COC(=O)[C@@]1(OC(C)=O)CC(OC(C)=O)[C@H](OC(C)=O)[C@H](OC(C)=O)C1Br (stereo not given in full)	0
CCOc1ccc(/C=N/n2nnnc2N)cc1O	0
Cc1ccccc1NC(=O)C1CC(=O)N(Cc2ccccc2)C1 (stereo not given)	0
C[C@H]1CCC[C@@H](O)CC(=O)c2c(O)cc(O)cc2CC(=O)O1	0
CC1(C)OC2OC(C3COC(=O)O3)C(OC(=O)c3ccccc3)C2O1 (stereo not given)	25	TTR inh HuH7=0;TTR act confirm=0
O=C(N/N=C\C=C\c1ccco1)c1cncc(Br)c1	12.6	TTR inh HuH7=0;TTR act confirm=0
COc1cccc(OC)c1NC(=O)OC1CCC12CCC(c1ccccc1)CC2 (stereo not given)	0
SMILES	TTR transcr act	others
CCOC(=O)c1ccccc1NC(=O)C(C)Oc1ccccc1 (stereo not given)	0
CS(=O)(=O)c1nc(-c2ccc(Br)cc2)cs1	0
CC(C)(N[C@@H](Cc1c[nH]c2ccccc12)C(=O)NCC(c1ccccc1)c1ccccc1)C(=O)NC1CCCCC1	0
CC1=NN(Cc2ccccc2)C(=O)C1	0
Cc1cccc(N(C)c2ncnc3onc(-c4ccc(F)cc4)c23)c1C	13.0	TTR inh HuH7=25.3;TTR act confirm=0
COC(=O)[C@]12C[C@H](CC(=O)NCCc3ccccc3OC)C(=O)N(Cc3ccc(Cl)cc3Cl)C1=C[C@H](C1CCCC1)O[C@@H]2C	0
C=CCNC1CCC12CCC(c1ccccc1)CC2 (stereo not given)	0
C[C@H]1CN([C@@H](C)CO)C(=O)CCCn2nncc2CO[C@H]1CN(C)C(=O)c1cc(-c2ccccc2)on1	14	TTR inh HuH7=0;TTR act confirm=0
CCCCNS(=O)(=O)/C=C/c1cc2c(cc1CNC(=O)OC(C)(C)C)OCO2	0
